# Bioassay records as filed in PubChem.
# Rows were chosen to be rich in hits. Some 32% of all compounds tested hit in one or more screens of this group.
# CYP2C19 activ: increases human CYP2C19 enzyme activity; recombinant CYP2C19, luciferin-H EGE luminescence; active compounds read high; 0 = fully inhibited enzyme, 1 = untreated enzyme; activation factor at 5 µM; 96,000 tested, under 10 active; AID 1025;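 active = activation factor of at least 2 at 5 µM in the primary screen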;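 note: 0 = wells with 2.5 mM tranylcypromine and 1 = vehicle-only wells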
# Target sequence (P33261 whole entry, looked up): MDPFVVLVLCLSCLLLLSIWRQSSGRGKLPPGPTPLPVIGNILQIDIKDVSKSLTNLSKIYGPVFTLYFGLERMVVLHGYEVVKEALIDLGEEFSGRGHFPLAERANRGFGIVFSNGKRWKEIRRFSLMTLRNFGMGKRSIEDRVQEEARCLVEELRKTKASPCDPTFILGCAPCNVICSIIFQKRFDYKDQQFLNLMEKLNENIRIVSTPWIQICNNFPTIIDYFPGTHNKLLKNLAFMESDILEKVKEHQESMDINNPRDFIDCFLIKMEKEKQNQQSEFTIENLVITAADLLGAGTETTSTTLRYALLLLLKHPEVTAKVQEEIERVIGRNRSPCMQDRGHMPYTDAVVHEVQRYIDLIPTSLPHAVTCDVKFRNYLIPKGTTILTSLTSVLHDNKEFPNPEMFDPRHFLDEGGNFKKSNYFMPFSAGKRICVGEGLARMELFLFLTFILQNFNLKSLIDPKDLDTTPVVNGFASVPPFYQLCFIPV
# CYP2C19 inh: blocks human cytochrome P450 2C19; CYP2C19 Supersomes, luciferin-H EGE luminescence, 30 min; inhibition, % at 5 µM; 96,000 tested, 21% active; P33261;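 active = CYP2C19 inhibition above a set limit at 5 µM in the primary screen, cut at about 50% in these data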;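 note: plate controls were negative control wells for no effect and 2.5 mM tranylcypromine positive control for full effect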
# PostGolgi ctrl: inhibits growth of the yeast control strain; efflux-deficient yeast background strain, growth absorbance A615, 16 h; inhibition, % at 10 µM; 98,000 tested, 5% active; AID 738
# PostGolgi yeast: growth inhibition of a yeast mutant, post-Golgi transport screen; post-Golgi transport phenotypic cell assay; inhibition, % at 10 µM; 98,000 tested, 0.9% active; AID 739;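 note: yeast cells grown in 1536-well plates; yeast grown about 18 h at 30C before absorbance read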
# CYP2C9 inh: inhibitors of human CYP2C9; CYP2C9 Supersomes, luciferin-H conversion, luminescence; inhibition, % at 5 µM; 96,000 tested, 20% active; AID 777;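 active = blocking of liver enzyme CYP2C9 beyond about 50% at 5 µM, limit read from the data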
# CYP2C9 activ: increases human cytochrome P450 2C9 activity; recombinant CYP2C9, luciferin-H conversion, luminescence; active compounds read high; factor 1 = untreated enzyme, 0 = blocked; 96,000 tested, 1.4% active; activation factor at 5 µM; P11712; AID 1024;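 active = activation factor of 2 or more for CYP2C9 at a 5 µM dose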;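 note: 0 = sulfaphenazole-blocked wells and 1 = vehicle-only wells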
# * = called active by the depositor; . = no result given. Cut-off read from the data, not from the text of the source, unless noted: active = inhibition above about 30%; inactive = the rest.
SMILES,CYP2C19 activ,CYP2C19 inh,PostGolgi ctrl,PostGolgi yeast,CYP2C9 inh,CYP2C9 activ
CCOC(=O)C(CCCOc1ccc(C(C)CC)cc1)C(=O)OCC (configuration not stated),0.7,28.3,2.1,-16.3,71.3*,0.3
CCn1c(=O)n(-c2ccc(Cl)cc2)c(=O)c2c3c(sc21)COC(C)(C)C3,0.8,23.0,-0.4,-4.1,25.9,0.7
CN(CC(=O)N1CCc2ccccc21)S(=O)(=O)c1ccc(Br)s1,0.1,93.8*,24.1,-6.1,-23.4,1.2
Cc1nc(NC(=O)c2ccco2)sc1-c1csc(Nc2ccc(Cl)cc2)n1,0.5,49.8,39.3*,-6.8,31.3,0.7
O=C(CSc1nc2ccccc2o1)N1CCCC1,0.7,31.6,-10.8,-8.6,3.1,1
Cc1cccc(N2CCN(c3nnnn3-c3ccccc3)CC2C)c1 (configuration not stated),0,100.0*,9.6,-1.8,88.4*,0.1
Cc1cccc2sc(NC(=O)CSc3nc4ccccc4o3)nc12,1,-1.2,9.1,5.0,4.2,1
CC(NS(=O)(=O)c1ccccc1)C(c1cccs1)N1CCN(C)CC1 (configuration not stated),0.4,63.4*,.,.,2.8,1
CCc1ccccc1N(C(=O)Cn1nnc2ccccc21)C(C(=O)NCCOC)c1ccco1 (configuration not stated),0.4,61.3*,1.6,1.4,56.0*,0.4
Cc1cc(C(=O)N2CCN(c3ncccn3)CC2)cs1,0.2,78.5*,16.3,-1.6,39.6,0.6
COc1ccc(Sc2nnc(-c3ccccc3)cc2C#N)cc1,1.1,-8.2,0.2,7.0,6.5,0.9
CCCCn1c(-c2ccc([N+](=O)[O-])cc2)n[nH]c1=S,1,-4.7,-0.3,-2.7,-0.5,1
COc1ccc(C(=O)C(OC(=O)c2ccccc2)c2ccccc2)cc1 (configuration not stated),0.4,59.0*,3.5,-10.8,70.5*,0.3
CCOc1ccccc1-c1nc(-c2ccc(C)nc2OC)no1,0.9,12.8,22.5,0.4,-29.7,1.3
O=C(NCc1cn2ccccc2n1)c1ccc2c(c1)OCO2,1,2.4,-0.3,-4.3,11.1,0.9
COc1ccc(OCC(=O)Nc2ccc(S(=O)(=O)N3CCCCCC3)cc2)cc1,0.7,30.3,5.9,-2.0,86.4*,0.1
Cc1cc(C=O)c(C)n1-c1ccc(N2CCCCC2)c([N+](=O)[O-])c1,.,.,14.1,-6.0,.,.
COCCN(CC(=O)NCc1ccc(F)cc1)C(=O)CCC(=O)Nc1ccccn1,1,-0.5,-4.2,-2.7,-1.7,1
O=c1oc2c(CN3CCCCCC3)c(O)ccc2cc1-c1nc2ccccc2[nH]1,0.9,11.3,.,.,18.6,0.8
CCCc1ccc(-c2c(C)sc(N)c2C#N)cc1,0.7,30.9,43.1*,5.2,67.8*,0.3
O=C(CSc1nnc(-c2ccc(Cl)cc2)o1)N1CCN(c2ccccc2)CC1,1.2,-22.1,.,.,-13.7,1.1
COc1ccccc1N(C(=O)NCc1ccccc1)C1=NCC(C)S1 (configuration not stated),0.5,46.9,48.0*,-4.2,57.4*,0.4
O=C(CSc1ncn(-c2ccccc2)n1)Nc1nccs1,0.4,55.8*,10.5,-3.9,20.9,0.8
COC(=O)CSc1nnc(CNS(=O)(=O)c2ccc(Cl)cc2)n1C,1.1,-12.9,-4.4,-3.7,13.0,0.9
O=C(Nc1sc2c(c1C(=O)O)CCC2)c1cccs1,0.2,84.8*,1.8,-4.9,69.7*,0.3
SMILES,CYP2C19 activ,CYP2C19 inh,PostGolgi ctrl,PostGolgi yeast,CYP2C9 inh,CYP2C9 activ
O=C(CNS(=O)(=O)c1ccccc1Br)OCC(=O)N1CCc2ccccc21,0.7,27.8,-5.5,4.3,-37.6,1.4
CCCC(C)NC(=O)c1cc(Cl)ccc1OC (configuration not stated),0.6,44.0,-3.0,-1.6,-252.4,3.5*
CCN1CCN(C(=O)CCc2nc3ccccc3c(=O)[nH]2)CC1,1,0.7,-6.2,5.9,6.3,0.9
O=C(NC(=S)Nc1ccc(Oc2ccccc2)cc1)c1ccc(Cl)cc1,0.9,9.4,4.1,-8.5,7.6,0.9
O=C(O)c1ccc(NS(=O)(=O)/C=C/c2ccccc2)cc1O,0.9,12.2,0.4,2.5,55.0*,0.4
Cc1cc(C)c(C(=O)CC2(O)C(=O)Nc3ccccc32)cc1C (configuration not stated),0.1,91.5*,2.1,-11.7,27.9,0.7
Cc1oc(-c2ccccc2)[n+]([O-])c1C,1,0.6,4.2,2.1,6.5,0.9
O=C(CCN1CCc2ccccc2CC1)c1ccc2c(c1)OCCO2,0.4,55.0*,13.8,-1.3,71.1*,0.3
CCc1c(C)nc(SCCOc2ccc(OC(C)C)cc2)[nH]c1=O,1.1,-14.0,26.2,6.2,-0.3,1
CCOc1ccc2c(c1)sc(=NC(=O)C1CC1)n2C,0.9,12.6,5.7,6.5,7.2,0.9
Cn1ccs/c1=N\S(=O)(=O)c1ccc(F)cc1,0.7,32.7,5.4,4.8,-61.7,1.6
COc1cc(NC(=O)Cn2nnc(-c3ccncc3)n2)cc(OC)c1,0.1,89.4*,-0.4,25.6,91.7*,0.1
CCOC(=O)c1nnn(-c2nonc2N)c1-c1ccccc1,0.3,71.6*,25.5,-9.4,17.9,0.8
COc1ccc(C(=O)/C(=C/c2cccs2)c2nc3ccccc3o2)cc1,0.7,26.0,37.5*,1.0,68.6*,0.3
O=C(Nc1ccc(Br)cc1Cl)Nn1cnnc1,0.8,18.8,33.9*,3.0,-1.3,1
O=C(/C=C/c1ccc(Cl)cc1)N1CCN(c2ccc(Cl)cc2[N+](=O)[O-])CC1,0.5,53.8*,92.5*,-14.1,44.5,0.6
Cc1ccccc1-c1cc(C(=O)n2cccn2)c2cc(Cl)ccc2n1,0.4,62.0*,-0.4,-0.2,15.1,0.8
COc1ccc(S(=O)(=O)NCCOc2ccccc2)cc1OC,0,100.0*,33.1*,-6.9,-185.7,2.9*
C/C(NC1CCCC1)=C(/C#N)C(N)=O,1.1,-5.8,0.8,-6.6,-15.4,1.2
O=C(NC1CCN(C(=O)N2c3ccccc3Sc3ccccc32)CC1)c1ccco1,0.8,22.9,14.9,-5.4,31.4,0.7
O=C(N1CCOCC1)N1CCN(S(=O)(=O)c2ccccc2)C1,0.8,15.0,3.2,-8.0,-10.2,1.1
Cn1cnnc1SC(C(=O)Nc1cc(Cl)cc(Cl)c1)c1ccccc1 (configuration not stated),1.1,-11.7,24.7,-2.0,18.0,0.8
CCc1nnc(NC(=O)C2CCCN2S(=O)(=O)c2ccc(F)cc2)s1 (configuration not stated),0.2,76.1*,-8.1,0.3,86.2*,0.1
O=C(NCc1ccc2c(c1)OCO2)c1cc(-c2ccccc2)on1,1,4.1,4.7,-4.4,-15.7,1.2
CC(=O)c1ccc(N2CCN(C(=O)c3ccc(NC(=O)C4CCCO4)cc3)CC2)cc1 (configuration not stated),0.8,18.6,-1.6,-12.5,15.6,0.8
Cc1ccccc1N(CC(=O)NCCc1ccccc1)C(=O)c1ccc(N2CCCC2)nc1,0.4,56.9*,4.1,-3.9,95.0*,0.1
O=C(c1csc2ccccc12)N1CCCCCC1,0.8,24.6,5.2,1.9,-46.7,1.5
COC(=O)CC1Oc2ccc(C)cc2NC1=O (configuration not stated),0.8,24.8,3.9,1.8,13.3,0.9
